Screening data (PubChem)
L3MBTL1 inh – qHTS Assay for the Inhibitors of L3MBTL1; Lethal(3)malignant brain tumor-like protein 1 (Homo sapiens), Q9Y468; AID 485360, 2010; 0.66% of 230,000 active; Potency, µM (titrated, usually from 57.1 µM), without a hit: at the highest dose activity, negative = inhibition, usual class: inhibitors; AlphaScreen L3MBTL1–H3K9me1 peptide binding; further: on the % scale 0 is the no-effect control and ±100 the full control effect; nearly all actives have a fitted effect of over 60% in size
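Read-out is AlphaScreen signal from streptavidin donor and nickel chelate acceptor beads (10 ug/mL final each) bridging L3MBTL1 (50 nM) and biotinylated K9-monomethylated H3(1-15) peptide (75 nM), after 30 min compound exposure at room temperature.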
HP1b binding inh – HTS for Inhibitors of HP1-beta Chromodomain Interactions with Methylated Histone Tails; Potency, µM (titrated, usually from 114 µM), inactives show at the highest dose activity change, negative = inhibition, actives largely listed as inhibitors; 0.56% of 390,000 active; AlphaScreen HP1-beta / biotin-H3K9me3 peptide binding; further: nearly all actives have a fitted effect of over 70% in size
Target sequence (P83916 whole entry, looked up): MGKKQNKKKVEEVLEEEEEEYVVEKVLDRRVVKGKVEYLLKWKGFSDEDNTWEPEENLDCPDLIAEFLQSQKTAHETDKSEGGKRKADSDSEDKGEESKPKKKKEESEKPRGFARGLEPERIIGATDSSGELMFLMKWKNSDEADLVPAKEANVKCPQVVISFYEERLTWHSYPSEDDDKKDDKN
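Compound inhibition of the preformed complex between 50 nM HP1-beta and 50 nM biotinylated H3K9me3 peptide was read by AlphaScreen. Buffer was PBS pH 7.4 with 0.01% Tween-20. Incubations ran 30 min at room temperature, with 10 ug/mL donor/acceptor beads.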
G9a block – qHTS Assay for Inhibitors of Histone Lysine Methyltransferase G9a. Histone-lysine N-methyltransferase EHMT2 (Homo sapiens), Q96KQ7. G9a H3K9 monomethylation, AlphaScreen, 2 h. Potency, µM (titrated, usually from 102 µM), for the others: at the highest dose activity, negative = inhibition, most hits filed as inhibitors. 8.8% of 350,000 active. AID 504332, 2011; further: on the % scale 0 is the no-effect control and ±100 the full control effect; nearly all actives have a fitted effect of over 75% in size
Target sequence (Q96KQ7 913-1193 limits assumed): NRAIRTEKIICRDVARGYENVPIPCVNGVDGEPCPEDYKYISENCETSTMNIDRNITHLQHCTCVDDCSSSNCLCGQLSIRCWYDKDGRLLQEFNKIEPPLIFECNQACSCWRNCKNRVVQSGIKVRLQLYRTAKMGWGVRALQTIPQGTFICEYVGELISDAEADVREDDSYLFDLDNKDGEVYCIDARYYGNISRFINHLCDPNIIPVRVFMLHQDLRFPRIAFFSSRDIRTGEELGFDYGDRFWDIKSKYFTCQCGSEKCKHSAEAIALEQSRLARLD
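Quantitative HTS format: methyltransferase activity on a biotin-tagged H3K9 peptide is measured by AlphaScreen, using a rabbit anti-monomethyl-H3K9 antibody with streptavidin donor and anti-IgG acceptor beads. Final levels are 20 nM enzyme, 500 nM peptide, 20 uM SAM; 2 h RT.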
JMJD2A Tudor inh – qHTS Assay for Inhibitors of JMJD2A-Tudor Domain; 4.4% of 390,000 active; AID 504339, 2011; Potency, µM (titrated, usually from 114 µM), for the others: at the highest dose activity change, negative = inhibition, actives largely listed as inhibitors; AlphaScreen JMJD2A-Tudor / H3K4me3 peptide binding; further: on the % scale 0 is the no-effect control and ±100 the full control effect; nearly all actives have a fitted effect of over 50% in size
BAZ2B inh – qHTS Assay for Inhibitors of BAZ2B; AlphaScreen BAZ2B-H3K14Ac peptide displacement; Potency, µM (top dose mostly 114 µM), inactives show at the top dose activity change, negative = inhibition, most hits filed as inhibitors; 4.4% of 360,000 active; further: on the % scale 0 is the no-effect control and ±100 the full control effect; nearly all actives have a fitted effect of over 60% in size
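Inhibition is scored as reduced AlphaScreen emission. The BAZ2B/b-H3(5-23)K14Ac complex (50 nM each) in PBS pH 7.4, 0.01% Tween-20 meets compound (up to 110 uM) for 30 min at RT before bead addition.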
The depositor's hits bear a star; ? = inconclusive; . = no result shown; ! = a repeat was not active; [ ] = dose if it differs, or a comment. Rows were chosen to be rich in hits. Some 11% of all compounds tested hit in one or more screens of this group. The call rests on the fitted dose curve; in most records, active means well fitted inhibition curve with a large enough effect; inconclusive means small, poorly fitted or top-dose-only effect; inactive means no such curve, though single readings can be large or run the other way. Potency means the concentration at half of the fitted maximal effect.

SMILES	L3MBTL1 inh	HP1b binding inh	G9a block	JMJD2A Tudor inh	BAZ2B inh
O=C(O)Cc1c[nH]c2ccccc12	.	1%	.	-30%	.
Cc1ccc(/C(O)=C2/C(=O)C(=O)N(c3ccccn3)C2c2ccc([N+](=O)[O-])cc2)cc1 (centres undefined)	-7%	6%	71µM*	-32%	4%
CC(=O)N1CC(C)Oc2ccc(S(=O)(=O)NC(CC(=O)O)c3ccccc3C)cc21 (centres undefined)	.	34%	50µM*	-14%	-30%
Cc1ccc(-n2[nH]c(C)c(C=Nc3ccc(S(=O)(=O)Nc4nccs4)cc3)c2=O)cc1C	-4%	-2%	-3%[59 µM]	-32%	?
COc1ccc(C(=O)NCC(=O)OCC(=O)c2ccc3ccccc3c2)cc1	.	5%[57 µM]	.	-18%[57.1 µM]	.
COc1cc(C)ccc1OCCSc1nc2ccc(NC(=O)c3ccco3)cc2s1	.	10%	?	-21%	-33%
COc1ccc(OC)c(S(=O)(=O)N2CCN(c3ccc(F)cc3)CC2)c1	-6%	30%	1%[59 µM]	-26%	-29%
Cc1ccn2c(NC3CCCC3)c(-c3cccs3)nc2c1	-6%	-11%	45µM*	10µM*	?
CCc1cccc(NC(=O)CSc2n[nH]c(-c3ccccc3Cl)n2)c1	.	13%[57 µM]	6%[59 µM]	-22%	2%
CC(C)c1cc(CNC(=O)CC2C(=O)NCCN2CC2CCCCC2)on1 (centres undefined)	-5%	40%	50µM*	-15%	-2%
COc1ccc(-c2nc3ccccn3c2NCc2ccc3c(c2)OCO3)cc1	-6%	-7%	?	?	50µM*
COc1cccc(C2/C(=C(\O)c3ccc4c(c3)OCCO4)C(=O)C(=O)N2c2nnc(C)s2)c1 (centres undefined)	.	3%[57 µM]	-6%[0.501 µM]	-17%	?
O=C(Nc1ccc(Cl)cc1F)C1CC(=O)N(Cc2ccco2)C1 (centres undefined)	1%	22%	56µM*	-13%	7%
CCOC(=O)C1=NNC(C(=O)c2ccc(Cl)cc2)C1c1ccc(OC)cc1 (centres undefined)	-9%	14%	?	-16%	-37%
O=[N+]([O-])c1ccc(Cl)c(/C=N/n2c(C3CCCCC3)n[nH]c2=S)c1	7%	3%	?	?	-2%
O=C(CCc1ccccc1)NNC(=O)c1ccc(Cl)cc1	-1%	36%	.	-2%	8%
CCC(=O)Nc1nnc(S(=O)(=O)N2CCCCCC2)s1	-2%	?	10µM*!	11µM*!	7.1µM*!
CCC1CCCCN1C(=O)CSc1nc2ncccc2[nH]1 (centres undefined)	.	?	.	50µM*	-27%
CCOc1cccc(-c2c(C(=O)N/N=C(\C)c3ccccn3)nnn2-c2nonc2N)c1	.	12%[57 µM]	.	25µM*	13µM*
Cc1ccc(S(=O)(=O)n2nc(-c3ccco3)nc2NCc2ccc(N(C)C)cc2)cc1	.	-15%	8.9µM*	25µM*	10µM*
CCn1c(SCC(=O)N2CCOCC2)nc2sc3c(c2c1=O)CCCC3	4%	28%	?	-7%	3%
COc1ccccc1C(=O)NC(=O)COC(=O)c1cnc(C)cn1	-3%	14%	?	-2%	16%
CCN(CC)C(=O)Cn1c(=O)n(CC2CCC(C(=O)NC)CC2)c(=O)c2sccc21 (centres undefined)	.	125%	29%[59 µM]	1%	22%
CCN(c1ccccc1)c1ccc2cc(S(=O)(=O)N3CCCC3)ccc2n1	.	147%	18%[59 µM]	77%	51%
Cc1ccc(-c2nc3c4ccccc4ccn3c2CN2CCCCC2)cc1	-4%	2%	?	?	50µM*
SMILES	L3MBTL1 inh	HP1b binding inh	G9a block	JMJD2A Tudor inh	BAZ2B inh
COC(=O)c1c(-c2ccc(C)cc2)csc1NC(=S)NC(=O)c1cc(OC)cc(OC)c1	-15%	18%	25µM*	0%	?
Cc1cc(C)c2oc(C(=O)Nc3c(C)n(C)n(-c4ccccc4)c3=O)cc(=O)c2c1	.	48%	0%[59 µM]	2%	0%
Nc1cc(=O)[nH]c(SCC(=O)N2CCCc3ccccc32)n1	5%	17%	8%[59 µM]	-12%	7%
COc1ccc(N2CCN(C(CNC(=O)c3c(F)cccc3F)c3ccc4c(c3)OCO4)CC2)cc1 (centres undefined)	.	-11%[57 µM]	10µM*	50µM*	?
COc1ccc(-c2nc(CSc3nnc(C)n4c3cc3sccc34)c(C)o2)cc1	.	22%	-42%[59 µM]	-8%	-20%
Cc1nn(-c2ccccc2)c2nc(C3CC3)cc(C(=O)Nc3ccc(F)cc3)c12	.	32%	5%[59 µM]	-5%	10%[57.1 µM]
c1ccc(CN=C2NN=C(c3cc4ccccc4o3)CS2)cc1	-20%	19%	?	1%	?
Cc1cc(C)n(-c2ccc(C(=O)Nc3ccc(N4CCOCC4)cc3)cc2)n1	.	24%	56µM*	-25%	-27%
CCCn1ccc2c(OCC(=O)Nc3ccc(OC)c(OC)c3)cccc2c1=O	.	11%	-4%[59 µM]	-13%	-14%
CCOC(=O)c1cnc(SC2CC(=O)N(c3cccc(OC)c3)C2=O)nc1N (centres undefined)	-5%	41%	35µM*	-15%	0%
CC(C)Oc1ccc(CNC(=O)C2CCCCN2S(=O)(=O)c2ccc(F)cc2)cc1 (centres undefined)	.	41%	-6%[59 µM]	14%	6%
Cc1nc2sc3c(O)cc(=O)[nH]c3c2c(C)c1C	.	25%	50µM*	-23%	-6%
COc1ccccc1CNC(=O)CN1C(=O)NC2(CCCC2)C1=O	0%	62%	-2%[2.33 µM]	-5%	-6%
CC(=O)c1c(C)nc2nc(-c3ccccc3)nn2c1C	.	13%	2%[59 µM]	-2%	-9%
S=c1[nH]nc(-c2cc(-c3ccccc3)n[nH]2)n1/N=C/c1ccccc1	.	32%	-127%[59 µM]	56µM*	-14%
COc1cc(C2C3C(=O)N(Cc4ccccc4)C(=O)C3ON2c2ccccc2)cc(OC)c1O (centres undefined)	-9%	-10%	50µM*	-32%	?
Cc1cccc(NC(=O)CN2C(=S)NC(C)(C)CC2C)c1C (centres undefined)	3%	-4%	?	-3%	3%
CCC(C)c1ccccc1O (centres undefined)	0%	44%	-1%[0.501 µM]	-1%	-3%
CCOc1ccccc1C(=O)N1CCC(c2nc3ccccc3o2)CC1	.	22%	-3%[59 µM]	-24%	-7%
N#C/C(=C/c1ccc(N2CCOCC2)o1)c1ccc(Cl)cc1	-6%	-26%	?	56µM*	45µM*
COc1cc(C)c(CNc2ccc(OC)c(OC)c2)cc1C	-9%	.	?	.	45µM*
COc1ccc(Br)cc1CN1CCN(S(=O)(=O)Cc2ccccc2)CC1	.	?	20µM*	8.9µM*	-21%
Cc1ccc(CNS(=O)(=O)c2cc3c(cc2Cl)NC(=O)CO3)o1	.	32%[57 µM]	1%[59 µM]	-20%	23%
CC(C)n1c(-c2ccc(C(C)(C)C)cc2)n[nH]c1=S	-1%	15%	2.5µM*	28µM*	-31%
COc1ccc(-n2c(=S)[nH]c3cc(C(=O)NCc4ccccc4)ccc3c2=O)c(OC)c1	.	28%	22µM*	-10%	0%
